# Bioassay records from PubChem BioAssay.
# Shown are actives, neighbours in structure and some others; about 3.2% of the full set was active somewhere.
# TRb-SRC2 inh = qHTS for Inhibitors of the Interaction of Thyroid Hormone Receptor and Steroid Receptor Coregulator 2; TRbeta-SRC2 peptide binding, fluorescence polarization; receptor liganded with 1 µM T3; Potency, µM (doses to about 106 µM), for the others: at the highest dose activity change, negative = inhibition, hits mostly inhibitors; 280,000 tested, 0.065% active; AID 1469, 2008;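 note: plate controls were bound peptide for no effect and peptide without receptor for full effect; nearly all actives have a fitted effect of over 50% in size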
#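 Fluorescence polarization of 20 nM Texas Red SRC2 peptide (20-aa NR interaction domain) bound to 0.6 uM human TRb ligand-binding domain, with 1 uM T3, after 5 hr at ambient temperature; inhibition seen as decreased polarization.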
# Tau fibril ThT = qHTS for Inhibitors of Tau Fibril Formation, Thioflavin T Binding | Microtubule-associated protein tau (Homo sapiens), P10636 | recombinant tau K18 P301L, heparin-induced fibrillization, ThT fluorescence | Potency, µM (highest dose often 57.4 µM), for inactives: top-dose activity, negative = inhibition, most hits filed as inhibitors | 270,000 tested, 2.1% active; note: nearly all actives have a fitted effect of over 55% in size
# Target sequence (P10636 561-689 P618L limits assumed): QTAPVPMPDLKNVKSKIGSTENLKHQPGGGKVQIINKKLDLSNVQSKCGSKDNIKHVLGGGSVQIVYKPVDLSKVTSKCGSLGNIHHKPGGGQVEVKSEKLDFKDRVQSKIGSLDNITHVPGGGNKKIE
#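 Tau K18 P301L fragment (15 uM unlabeled plus 0.24 uM Alexa 594-labeled) in 100 mM sodium acetate pH 7 with compound, fibrillization induced by 20 uM heparin for 6 hr at 37 C. Thioflavin T (30 uM) added, fluorescence read after 1 hr (ex 450, em 510 nm).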
# TR SRC2 fluor cs = Total Fluorescence Counterscreen for Inhibitors of the Interaction of Thyroid Hormone Receptor and Steroid Receptor Coregulator 2. AID 1479, 2009. TRb/SRC2 Texas Red total fluorescence interference. 280,000 tested, 0.29% active. Potency, µM (highest dose often 106 µM), for the others: at the highest dose fluorescence change, negative = quenching; active = well fitted curve in either direction with a large enough effect; inconclusive = small, poorly fitted or top-dose-only effect
#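 Flags fluorescent or light-absorbing compounds by total fluorescence, S + 2P, at 555 nm excitation and 632 nm emission. Mixture: 20 nM Texas Red SRC2 peptide, 0.6 uM human TRb LBD, 1 uM T3, 5% DMSO; compound exposure 5 h at ambient temperature.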
# Tau fibril FP = qHTS for Inhibitors of Tau Fibril Formation, Fluorescence Polarization. Microtubule-associated protein tau (Homo sapiens), P10636. AID 1468, 2008. 280,000 tested, 0.39% active. Potency, µM (highest dose often 57.7 µM), inactives show at the highest dose activity, negative = inhibition, hits mostly inhibitors. K18 P301L tau heparin fibrillization, Alexa594 FP, 6 h; note: nearly all actives have a fitted effect of over 55% in size
#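 Human K18 P301L fragment (15 uM unlabeled plus 0.24 uM Alexa 594-labeled) in 100 mM sodium acetate pH 7 with compound, aggregation induced by 20 uM heparin for 6 hr at 37 C. ThT (30 uM) added for 1 hr, then Alexa 594 FP read.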
# RGS12 GoLoco inh = qHTS Assay for Inhibitors of RGS12 GoLoco Motif Activity (Red Fluorophore). Guanine nucleotide-binding protein G(i) subunit alpha-1 (Homo sapiens), P63096. Gai1:RGS12 GoLoco peptide FP, rhodamine, 10 min. Potency, µM (top dose mostly 61.6 µM), for inactives: top-dose activity, negative = inhibition, usual class: inhibitors. 230,000 tested, 0.44% active. AID 880, 2007; active = well fitted inhibition curve with a large enough effect, not every such curve was filed as active; inactive = no such curve, though single readings can be large or run the other way; note: nearly all actives have a fitted effect of over 30% in size
# Target sequence (P63096 whole entry, looked up): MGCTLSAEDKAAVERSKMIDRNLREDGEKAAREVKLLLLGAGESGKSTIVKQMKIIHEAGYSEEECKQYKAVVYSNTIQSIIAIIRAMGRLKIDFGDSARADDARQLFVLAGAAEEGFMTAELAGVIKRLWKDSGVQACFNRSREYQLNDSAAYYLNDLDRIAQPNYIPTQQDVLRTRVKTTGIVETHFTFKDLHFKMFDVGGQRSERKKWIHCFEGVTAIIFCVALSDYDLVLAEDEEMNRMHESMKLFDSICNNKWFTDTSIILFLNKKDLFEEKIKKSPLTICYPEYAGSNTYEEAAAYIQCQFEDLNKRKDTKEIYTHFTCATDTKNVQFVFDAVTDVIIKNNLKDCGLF
# Tau fluor cs = Counterscreen qHTS for Inhibitors of Tau Fibril Formation, Fluorescence Polarization; Potency, µM (titrated, usually from 57.7 µM), for inactives: at the highest dose activity change, negative = decrease; 280,000 tested, 0.93% active; tau K18 P301L (four-repeat tau fragment) Alexa594 fluorescence, heparin fibrillization; note: nearly all actives have a fitted effect of over 55% in size
#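 Human K18 P301L tau (15 uM unlabeled plus 0.24 uM Alexa 594-labeled, final) in 100 mM sodium acetate pH 7 was mixed with compound and 20 uM heparin and incubated 6 hr at 37 C.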
# * marks the source's active call; other numbers are inactive results; ? = inconclusive; . = no result shown; [ ] = another dose, or the depositor's remark. Unless noted, calls come from the whole dose curve; as a rule, active = well fitted curve in the direction sought with a large enough effect; inconclusive = small, poorly fitted or top-dose-only effect, or another doubt; inactive = no such curve, though single readings can be large; an effect the other way counts as inactive or inconclusive. Unless noted, % is set by controls: 0 for no effect and ±100 for the full control effect; potency is the fitted concentration of half-maximal effect.
SMILES,TRb-SRC2 inh,Tau fibril ThT,TR SRC2 fluor cs,Tau fibril FP,RGS12 GoLoco inh,Tau fluor cs
NNC(=S)Nc1ccc(S(=O)(=O)N2CCCCC2)cc1,3.7%,-9.7%,-3.1%,14.0%,-16.3%,15.8µM*[quencher]
O=C(O)c1cc(N/N=C/c2cccs2)ccc1Cl,-2.3%,?,-3.1%,-11.7%,14.5%,-14.8%
Cc1oc2c(O)c(O)ccc2c(=O)c1-c1cnn(-c2ccccc2)c1,-8.6%,-3.1%,-1.0%,3.2%,2.24µM*,-1.8%
c1ccc2c(CN3CCN(Cc4c[nH]c5ccccc45)CC3)c[nH]c2c1,.,.,.,.,8.1%[14.2 µM],.
COc1ccc(NC(=O)CSc2nc(-c3cc(OC)c(OC)c(OC)c3)[nH]c2-c2ccc(F)cc2)cc1,-4.0%,?,-0.6%,8.7%,.,7.08µM*[quencher]
CC(C)(C)NC(=O)/C=C/c1cccc(C(F)(F)F)c1,4.6%,-5.1%,-1.1%,1.4%,2.1%,-8.3%
CC(=O)c1ccc(NS(=O)(=O)c2cccc(S(=O)(=O)c3ccc(Cl)cc3)c2)cc1,-28.4%[53 µM],?,?,2.0%,.,-22.7%
CN(CC(=O)Nc1cccc(C(F)(F)F)c1)S(=O)(=O)c1ccc2[nH]c3c(c2c1)CCCC3,3.1%,-8.0%,2.4%,?,.,25.1µM*[quencher]
COc1ccc(-c2nc3c(c4c2C[C@H](c2ccccc2)OC4)CN(C(=O)Nc2cccc(C#N)c2)CC3)c(C)c1,-1.9%[11.2 µM],-0.7%[11.5 µM],-3.2%[11.2 µM],-3.5%[11.6 µM],1.2%[14.2 µM],-11.6%[11.6 µM]
COc1ccc(-c2nnc(-c3cc4ccccc4oc3=O)o2)cc1,10.6%,-2.5%,-1.8%,4.0%,-10.4%,-8.0%
Cc1nc(Nc2ccc(C(=O)O)cc2)nc(Nc2ccc(C(=O)O)cc2)c1[N+](=O)[O-],-4.6%,?,-6.6%,0.4%,-6.0%,-7.7%
COc1ccc(/C=C2/SC(=O)N(CCC(=O)Nc3ccc(C)cc3)C2=O)cc1OC,-9.9%,?,1.3%,-8.6%,4.0%,-2.2%
Cc1ccc(N=Nc2c(C)[nH]n(-c3ccccc3)c2=O)c(C)c1,-0.5%,-18.0%,-1.0%,-4.5%,3.6%,11.1%[2.34 µM]
CCN(C(=O)CSc1nc2ccccc2n1CC(=O)N(C)C1CCCCC1)c1ccccc1,-0.1%,-3.7%,-2.5%,2.6%,.,3.2%
COc1ccc(OCC(O)CN(CCO)CC(O)Cn2ccc3ccccc32)cc1 (configuration not stated),-1.2%,-1.6%,0.2%,2.3%,11.9%,-4.6%
COc1cc2c(C=O)c3c4c(cc(OC)c(OC)c4c2cc1OC)CCN3C,-24.9%,14.1µM*,-0.8%,-8.4%,60.4%,?
CCSc1nc2ccccc2n1C(=O)/C=C/c1ccc(OC)c(OC)c1,-3.6%,7.94µM*,0.2%,7.94µM*,-16.3%,-22.7%
CC1=CC(C)C2COC(c3ccc[n+](C)c3)C1C2C (configuration not stated),6.2%,-1.6%,1.3%,-2.9%,28.2µM*,-3.3%
COc1ccc2c(c1)O[C@@H](c1cccc(C(F)(F)F)c1)[C@H](OC(=O)NCc1ccco1)C2=O,3.6%,-10.5%,-3.0%,-3.7%,0.2%,-11.2%
CCN1C(=O)[C@@H]2[C@H]3C(=CC[C@@H]2C1=O)C1(OCCCO1)[C@H]1O[C@@H]1[C@H]3O,-0.2%[11.2 µM],2.82µM*,-0.5%[11.2 µM],?,.,?
CC1CCN(c2ccc(NC(=O)Cc3ccccc3)cc2)CC1,-3.2%,-15.0%,1.2%,2.9%,-9.8%,-11.7%
CC1(C)Oc2ccc3ccc(=O)oc3c2/C(=C/Nc2ccc(O)cc2)C1=O,3.7%[53 µM],-16.7%,-3.1%[53 µM],7.7%,12.4%,12.6µM*[quencher]
O=C(C1=C(O)C(=O)N(c2ncccn2)C1c1ccc(Cl)c(Cl)c1)c1ccco1 (configuration not stated),-4.4%,17.8µM*,-1.4%,?,172.1%,?
Clc1cccc(N/N=C/c2ccc(N3CCOCC3)s2)c1,7.1%,12.6µM*,-49.5%,?,-4.3%,15.8µM*[quencher]
CCOc1cc(C2C(C(=O)OC)=C(C)NC3=C2C(=O)c2ccccc23)cc(Cl)c1O (configuration not stated),4.6%,?,-6.4%,?,.,7.94µM*[quencher]
SMILES,TRb-SRC2 inh,Tau fibril ThT,TR SRC2 fluor cs,Tau fibril FP,RGS12 GoLoco inh,Tau fluor cs
CCSC1=C(C#N)C(c2ccc(OC)c(OC)c2)CC(=O)N1 (configuration not stated),-2.2%,-9.6%,-3.0%,-1.2%,8.0%,-6.1%
CCOc1ccc(NC(=O)N2CCC(CN3CCC(C)CC3)CC2)cc1,-18.7%,-0.7%,100µM*[quencher],1.6%,.,-5.3%
Cc1[nH]c2ccccc2c1C1(O)C(=O)N(Cc2ccccc2)c2ccc(Br)cc21 (configuration not stated),9.0%,?,-5.9%,2.2%,.,11.2µM*[quencher]
O=C(CO/N=C/c1cccc([N+](=O)[O-])c1)NC1CCCCC1,-9.9%,-5.5%,?,-2.6%,0.2%,-9.7%
O=[N+]([O-])c1ccc(N=Cc2sc3ccccc3c2O)cc1,18.3%,0.708µM*,7.0%,8.0%,9.3%,-18.7%
O=C1C(=O)N(Cc2ccc(Cl)c(Cl)c2)c2ccccc21,-0.4%,14.1µM*,-1.1%,-3.6%,11.5%,-26.8%
O=c1cc(O)cc(/C=C/c2ccc(O)c(O)c2)o1,2.7%,?,-11.0%,2.9%,-5.3%,?
CCOC(=O)c1ccc(N2CCN(c3ccccc3OC)CC2)c(NC(=O)Nc2ccc(CC)cc2)c1,2.4%,10.2%,-2.6%,10.6%,.,-10.2%
COc1ccc2c(Cl)c(C(=O)N/N=C/c3c(C)[nH]c4ccccc34)sc2c1,2.7%,4.47µM*,0.3%,7.6%,.,11.2µM*[quencher]
O=C(c1ccc(Cl)c([N+](=O)[O-])c1)N(Cc1ccccc1)C1CCS(=O)(=O)C1 (configuration not stated),2.4%,-1.4%,1.0%,3.5%,-1.4%,-3.8%
O=C1C(Cl)=C(Nc2ccc3cn[nH]c3c2)C(=O)c2ccccc21,-6.9%,1.78µM*,-12.9%,7.94µM*,7.94µM*,1.41µM*[quencher]
